Our source for the Inhibition values is ChEMBL document CHEMBL4513141, “CO-ADD screening of NIH (USA) - Clinical Collection” (2021).

By Inhibition is commonly meant how much of the control response was suppressed. Low readings indicate little suppression, high ones strong suppression.

Screen size: about 23,000 compounds; about 30 (0.1%) showed an effect of 50% or more. Only a selection was taken, and strong results are over-represented in it overall. Entries with a potency or affinity are not part of this list.

The experiment concerns Pseudomonas aeruginosa. The conditions noted are these: Concentration 20 uM; ASSAY_TEST Inhibition of Bacterial Growth; detection method Absorption (OD600); MEDIA CAMHB; plate type 384well; NBS; CORNING #3640; time 18 hr.
`CN1C(=O)CN=C(c2ccccc2)c2cc(Cl)ccc21` [DIAZEPAM]: the Inhibition stood at 6.74%.
The compound `Cc1ncc2n1-c1ccc(Cl)cc1C(c1ccccc1F)=NC2.Cl` [MIDAZOLAM HYDROCHLORIDE] yielded an Inhibition of 11.86%.
On to `Cc1nnc2n1-c1ccc(Cl)cc1C(c1ccccc1)=NC2` [ALPRAZOLAM], for which the Inhibition came to 52.22%.
As for `Cn1c(=O)c2nc[nH]c2n(C)c1=O.O` [THEOPHYLLINE], the figure is 16.98%.
